This note sets out measurements from PubChem BioAssay (NCATS).

SMILES strings stand for the structures. Values joined by “and” are separate entries in the source; they are usually repeats but may differ in a detail not shown here. Equal entries are not always repeated. Results filed as inconclusive are left out. Values without a mark were called inactive. Active and inactive are the calls of the source. Calls follow the shape of the dose curve; as a rule, active = well fitted curve in the direction sought with a large enough effect; inconclusive = small, poorly fitted or top-dose-only effect, or another doubt; inactive = no such curve, though single readings can be large; an effect the other way counts as inactive or inconclusive.

One test has as its system TAB165. As to the kind of experiment: qHTS profiling for inhibitors of Plasmodium falciparum proliferation (AID 504749). Also: nearly all actives have a fitted effect of over 60% in size. Also: potency is read from the fitted curve at half-maximal effect. Particulars: P. falciparum in erythrocytes, SYBR Green DNA, 72 h; series mostly up to 28.7 µM. An outline of the steps: (§1)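 P. falciparum-infected erythrocytes (0.3% parasitemia, 2.5% hematocrit final) were exposed to compounds for 72 h at 37 C in 5% CO2, then lysed with SYBR Green buffer overnight at room temperature; parasite DNA fluorescence was normalized to artemisinin and DMSO controls.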

Another test relates to W2. The test is described as above. The conditions noted are these: P. falciparum in erythrocytes, SYBR Green DNA, 72 h; series mostly up to 28.7 µM. An outline of the steps: as §1
For another test, the system named is CRL-7250. As to the kind of experiment: Cytotoxic Profiling of Annotated Libraries Using Quantitative High-Throughput Screening (AID 1296008). Also: nearly all actives have a fitted effect of over 60% in size. As to max response: % is scaled to controls: 0 for no effect and ±100 for the full control effect. Particulars: Five cell lines viability, CellTiter-Glo ATP luminescence, 48-72 h; max response: hits give low values. The gist of the method:
(§2)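 Compounds were pin-transferred onto cells and incubated 48 or 72 hr at 37 degree Celsius, 95% humidity. CellTiter-Glo was added, plates sat 10 min at room temperature, then ATP-coupled luminescence was imaged as the viability read-out.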

Another test deals with HEK293. Described as above. Particulars: Five cell lines viability, CellTiter-Glo ATP luminescence, 48-72 h; max response: hits give low values. An outline of the steps:
as §2

The test system of test [1] is HaCat. Described as above. The conditions noted are these: Five cell lines viability, CellTiter-Glo ATP luminescence, 48-72 h; max response: hits give low values. The gist of the method: as §2
Another test deals with KB-3-1. The test is described as above. The conditions noted are these: Five cell lines viability, CellTiter-Glo ATP luminescence, 48-72 h; max response: hits give low values. The gist of the method:
as §2

The subject of the next test is NIH3T3. The test is described as above. Particulars: Five cell lines viability, CellTiter-Glo ATP luminescence, 48-72 h; max response: hits give low values. An outline of the steps: as §2
The test system of another test is MCC-13. Description: qHTS assay to identify novel small-molecules to repurpose for Merkel cell carcinoma treatment (AID 1296009). Also: nearly all actives have a fitted effect of over 60% in size. Also: potency is read from the fitted curve at half-maximal effect. Particulars: MCC and control cell lines, CellTiter-Glo viability, 72 h; series mostly up to 46 µM. An outline of the steps:
(§3)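 Cells exposed to NPC (8-point) and MIPE (11-point) compound dilutions for 72 hr at 37 degree celsius; viability read by CellTiter-Glo luminescence, normalized to no-cell and DMSO in-plate controls.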

The test system of the next test is MKL-1. Described as above. The conditions noted are these: MCC and control cell lines, CellTiter-Glo viability, 72 h; series mostly up to 46 µM. The gist of the method:
as §3

Another test deals with MKL-2. The description is as above. The conditions noted are these: MCC and control cell lines, CellTiter-Glo viability, 72 h; series mostly up to 46 µM. The gist of the method: as §3
The test system of the next test is UISO. The description is as above. The conditions noted are these: MCC and control cell lines, CellTiter-Glo viability, 72 h; series mostly up to 46 µM. An outline of the steps:
as §3

A further test concerns WaGa. The description is as above. The conditions noted are these: MCC and control cell lines, CellTiter-Glo viability, 72 h; series mostly up to 46 µM. The gist of the method: as §3
A further test has as its system C33A. Description: Primary qHTS to identify gynecologic anti-cancer compounds using libraries of approved drugs and bioactive compounds (AID 1345084). Also: % is scaled to controls: 0 for no effect and ±100 for the full control effect; nearly all actives have a fitted effect of over 55% in size. The conditions noted are these: Gynecologic cancer cell panel viability, ATPlite luminescence, 48 h; series mostly up to 57.5 µM. The gist of the method: (§4)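 Luminescence from the ATPlite ATP-monitoring reagent indicates viable cell number; lower signal means cytotoxicity. Cells received compound 16 h after seeding and were exposed for 48 h across five concentrations.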

The subject of a further test is CAOV3. The test is described as above. The conditions noted are these: Gynecologic cancer cell panel viability, ATPlite luminescence, 48 h; series mostly up to 57.5 µM. An outline of the steps:
as §4

In a further test the test system is CASKI. The description is as above. Particulars: Gynecologic cancer cell panel viability, ATPlite luminescence, 48 h; series mostly up to 57.5 µM. An outline of the steps:
as §4

The next test relates to Es-2. Described as above. Particulars: Gynecologic cancer cell panel viability, ATPlite luminescence, 48 h; series mostly up to 57.5 µM. The gist of the method: as §4
The subject of test [2] is HACAT. Description: qHTS assay to identify novel small-molecules to repurpose for Merkel cell carcinoma treatment (AID 1296009). Also: nearly all actives have a fitted effect of over 60% in size. Also: potency is read from the fitted curve at half-maximal effect. Particulars: MCC and control cell lines, CellTiter-Glo viability, 72 h; at 44.8 µM (top of the series) unless noted. The gist of the method:
as §3

In the next test the test system is MCC-26. The description is as above. The conditions noted are these: MCC and control cell lines, CellTiter-Glo viability, 72 h; series mostly up to 46 µM. The gist of the method: as §3

Consider `CCCn1cnc2c1c(=O)n(CCCCC(C)=O)c(=O)n2C`, for which the Potency entry in the test on TAB165, in the test on MCC-13, with MKL-1, in the test on MKL-2, with UISO and in the test on WaGa was “inactive” in each case. Further, the Potency entry in the test on C33A, in the test on CAOV3, in the test with CASKI and in the test on Es-2 was “inactive” throughout. In the test on W2, the Potency is 15.1 µM (active). For the same molecule, the max response was -5.12% with CRL-7250; -11.1% with HEK293; -0.92% in the test with HaCat [1]; 4.64% with KB-3-1; -3.42% in the test on NIH3T3.

Turning to `CN1CCN(C2Cc3ccccc3Sc3ccc(Cl)cc32)CC1` (configuration not stated), the Potency in the test with TAB165 is 12.6 µM (active); in the test with W2, 3.79 µM (active); in the test with MKL-1 it was 26.6 µM (active); in the test on MKL-2, 26.6 µM (active); in the test on UISO, 23.7 µM (active); with WaGa, 23.7 µM (active). Moreover, the max response was -15.1% in the test with CRL-7250, 6.06% with KB-3-1 and -9.64% in the test with NIH3T3. For the same molecule, the molecule was classed as inactive in the test with HaCat [1] and with HACAT [2]. For the same molecule, the Potency entry in the test on MCC-13, with MCC-26, in the test on C33A, in the test with CASKI and in the test on Es-2 was “inactive” each time.

Turning to `CC(=O)c1ccc2c(c1)N(CCCN(C)C)c1ccccc1S2`, the Potency result in the test on TAB165, in the test on MCC-13, with MCC-26, with MKL-1, in the test on UISO and with C33A was “inactive” throughout. Moreover, the Potency result in the test with CAOV3, in the test on CASKI and in the test with Es-2 was “inactive” each time. The Potency with W2 is 1.02 µM (active); in the test on WaGa, 26.6 µM (active). Moreover, the figures for the max response with KB-3-1 and in the test on NIH3T3 were -1.52% and 1.48%, respectively.

On to `O=C1Nc2ccc(Cl)cc2[C@@](C#CC2CC2)(C(F)(F)F)O1`, for which the max response was -9.32% and 4.5% with CRL-7250; 17.8% and -24.9% in the test with KB-3-1; 3.57% with NIH3T3. The outcome in the test on HaCat [1] and in the test on HACAT [2] was inactive. Further, the Potency entry in the test on C33A, with CAOV3, in the test on CASKI and in the test on Es-2 was “inactive” in each case.

As for `CSc1ccc2c(c1)N(CCC1CCCCN1C)c1ccccc1S2` (configuration not stated), the Potency with TAB165 was 12.6 µM (active); with W2, 6.75 µM (active); in the test with MCC-13 it was 26.6 µM (active); in the test with MKL-1, 11.9 µM (active); with MKL-2 it was 3.35 µM (active); with UISO, 26.6 µM (active). Also, the Potency in the test with WaGa is 23.7 µM (active). Further, the max response in the test on KB-3-1 is -7.5%. In the test on Es-2, the Potency entry is “inactive”.

As for `NC(=O)c1ncn([C@@H]2O[C@H](CO)[C@@H](O)[C@H]2O)n1`, the Potency entry in the test with CAOV3, in the test on CASKI and in the test on Es-2 was “inactive” throughout.

Consider `CC(=O)Oc1ccc(C2(c3ccc(OC(C)=O)cc3)C(=O)Nc3ccccc32)cc1`, for which the Potency result with TAB165, with W2, in the test on MCC-13, in the test on MCC-26, in the test with MKL-1 and in the test on MKL-2 was “inactive” throughout. For the same molecule, the Potency result with WaGa, in the test on C33A, in the test with CASKI and in the test with Es-2 was “inactive” each time. Besides, the max response was 1.93% in the test with HEK293; -16.5% in the test with HaCat [1]; -1.67% and 11.5% in the test with KB-3-1; -14.8% in the test on NIH3T3.

With `CN(C)CCC=C1c2ccccc2CCc2ccccc21`, the outcome in the test on HaCat [1] and in the test with HACAT [2] was inactive. The values for the max response in the test with KB-3-1 and in the test on NIH3T3 were -15.7% and -1.26%, respectively. Also, the Potency entry in the test on MCC-13, in the test on MCC-26, in the test on MKL-1, with UISO, in the test on C33A and in the test on CAOV3 was “inactive” in each case. Also, the Potency result in the test with CASKI and with Es-2 was “inactive” each time.
